Results filed as inconclusive are left out. Activity calls are given as the source filed them. The calls were made as follows, unless noted: active = hit-call score of the fitted dose curve at least 0.9, where 1 is the maximum; inactive = score below 0.9.
Assays:
[1] = read-out: solute carrier (SLCO1B1), SLCO1B1 (gene 10599); assay: LTEA_HepaRG_SLCO1B1: Life Technologies and Expression Analysis (LTEA) Assay for solute carrier (SLCO1B1) using HepaRG (AID 2283530); settings: mRNA level, 48 h; actives raise or lower the signal
Method in brief: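 SLCO1B1 transcript read by qRT-PCR (Fluidigm arrays), normalized to three housekeeping genes, after 48 h chemical exposure of HepaRG cells; bidirectional concentration-response fitting versus 0.5% DMSO baseline. Eight-point half-log series, maximum 100 uM.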

[2] = read-out: sulfotransferase 2A1 (SULT2A1), SULT2A1 (gene 6822); assay: LTEA_HepaRG_SULT2A1: Life Technologies and Expression Analysis (LTEA) Assay for sulfotransferase 2A1 (SULT2A1) using HepaRG (AID 2283531); settings: mRNA level, 48 h; actives raise or lower the signal
Method in brief: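 HepaRG, 48 h chemical exposure, 8-pt half-log curve from 100 uM in 0.5% DMSO, duplicates. Readout: TaqMan qRT-PCR of SULT2A1 mRNA, housekeeping-normalized. Bidirectional fit vs DMSO baseline.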

[3] = read-out: Transforming Growth Factor (TGFB1), TGFB1 (gene 7040); assay: LTEA_HepaRG_TGFB1: Life Technologies and Expression Analysis (LTEA) Assay for Transforming Growth Factor (TGFB1) Transporter using HepaRG (AID 2283533); settings: mRNA level, 48 h; actives raise or lower the signal
Method in brief: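 qRT-PCR readout of TGFB1 transcript in HepaRG lysates, normalized to three housekeeping genes; gain or loss of signal fitted relative to 0.5% DMSO vehicle. Exposure: 48 h, 8-point curve from 100 uM, duplicate wells.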

TIMP1, TIMP1 (gene 7076) = assay: LTEA_HepaRG_TIMP1: Life Technologies and Expression Analysis (LTEA) Assay for TIMP1 using HepaRG (AID 2283534); settings: mRNA level, 48 h; actives raise or lower the signal;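 also: TaqMan qRT-PCR signal normalized to ACTB GAPDH and POLR2A housekeeping genes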
Method in brief: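 HepaRG, 48 h exposure, 8-pt half-log series from 100 uM in 0.5% DMSO, duplicates; TIMP1 transcript by Fluidigm qRT-PCR, housekeeping-normalized; bidirectional curve fit vs DMSO baseline.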

[4] = read-out: Tumor necrosis factor receptor 1 (TNFRSF1A), TNFRSF1A (gene 7132); assay: LTEA_HepaRG_TNFRSF1A: Life Technologies and Expression Analysis (LTEA) Assay for Tumor necrosis factor receptor 1 (TNFRSF1A) using HepaRG (AID 2283535); settings: mRNA level, 48 h; actives raise or lower the signal
Method in brief: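 HepaRG, 48 h plating then 48 h chemical exposure, serum-free induction media; 8-pt CRC from 100 uM, half-log, 0.5% DMSO vehicle, duplicates. Readout: TaqMan qRT-PCR (Fluidigm), housekeeping-gene normalized; bidirectional fit vs DMSO.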

[5] = read-out: Thyroid Hormone Responsive (THRSP), THRSP (gene 7069); assay: LTEA_HepaRG_THRSP: Life Technologies and Expression Analysis (LTEA) Assay for Thyroid Hormone Responsive (THRSP) using HepaRG (AID 2283536); settings: mRNA level, 48 h; actives raise or lower the signal
Method in brief: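 THRSP transcript quantified by Fluidigm qRT-PCR against three housekeeping genes after 48 h chemical exposure of HepaRG cells in serum-free induction medium; eight-point half-log series, top 100 uM, 0.5% DMSO vehicle, duplicate wells.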

[6] = read-out: Cellular tumor antigen p53 (Homo sapiens) (UniProt P04637); assay: LTEA_HepaRG_TP53: Life Technologies and Expression Analysis (LTEA) Assay for Tumor Protein P53 (TP53) using HepaRG (AID 2283537); settings: mRNA level, 48 h; actives raise or lower the signal
Method in brief: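 TP53 transcript measured by qRT-PCR, normalized to three housekeeping genes, after 48 h treatment of human HepaRG cultures with chemicals from 100 uM downward in half-log steps (0.5% DMSO vehicle, serum-free induction medium). Up- or down-regulation fitted against DMSO.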

[7] = read-out: UDP glucuronosyltransferase (UGT1A1), UGT1A1 (gene 54658); assay: LTEA_HepaRG_UGT1A1: Life Technologies and Expression Analysis (LTEA) Assay for UDP glucuronosyltransferase (UGT1A1) using HepaRG (AID 2283538); settings: mRNA level, 48 h; actives raise or lower the signal
Method in brief: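 mRNA induction or loss of UGT1A1, by TaqMan qRT-PCR, in duplicate HepaRG wells after 48 h exposure to half-log dilutions topping at 100 uM; DMSO (0.5%) served as baseline.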

[8] = read-out: UDP glucuronosyltransferase (UGT1A6), UGT1A6 (gene 54578); assay: LTEA_HepaRG_UGT1A6: Life Technologies and Expression Analysis (LTEA) Assay for UDP glucuronosyltransferase (UGT1A6) using HepaRG (AID 2283539); settings: mRNA level, 48 h; actives raise or lower the signal
Method in brief: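 qRT-PCR readout of UGT1A6 mRNA (normalized to ACTB/GAPDH/POLR2A) in differentiated HepaRG cells after 48 h chemical exposure; 8 concentrations, top 100 uM, half-log steps, 0.5% DMSO. Bidirectional curve fit relative to DMSO baseline.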

[9] = read-out: X-box binding protein 1 (XBP1), XBP1 (gene 7494); assay: LTEA_HepaRG_XBP1: Life Technologies and Expression Analysis (LTEA) Assay for X-box binding protein 1 (XBP1) using HepaRG (AID 2283540); settings: mRNA level, 48 h; actives raise or lower the signal
Method in brief: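 HepaRG, 48 h exposure, 8-pt half-log CRC top 100 uM, 0.5% DMSO vehicle, duplicates. Readout: TaqMan qRT-PCR of XBP1 mRNA, housekeeping-normalised (ACTB/GAPDH/POLR2A); bidirectional fit vs DMSO baseline.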

[10] = LTEA_HepaRG_LDH_cytotoxicity: Cytotoxicity Assessment in the Life Technologies and Expression Analysis (LTEA) Assay (AID 2283563; active = hit-call score of the fitted dose curve at least 0.9, where 1 is the maximum)
Method in brief: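 HepaRG (human liver line), 48 h exposure, 8-pt half-log series from 100 uM, 0.5% DMSO vehicle, duplicates. Read-out: LDH in spent medium. Positive-direction fit vs DMSO baseline.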

[11] = TOX21_p53_BLA_p2_viability: Viability Assessment in the Tox21 HCT-116 p53 Agonism Beta-lactamase Assay, Phase 2 (AID 2283591; active = hit-call score of the fitted dose curve at least 0.9, where 1 is the maximum;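 also: actives lower the ATP signal meaning cytotoxicity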)
Method in brief: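 Cytotoxicity readout: CellTiter-Glo ATP luminescence, 30 min at room temperature, after the beta-lactamase read. Cells were HCT116 exposed 16 h at 37C to compounds pin-transferred at 217-fold dilution from DMSO stocks.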

[12] = TOX21_p53_BLA_p3_viability: Viability Assessment in the Tox21 HCT-116 p53 Agonism Beta-lactamase Assay, Phase 3 (AID 2283593; active = hit-call score of the fitted dose curve at least 0.9, where 1 is the maximum;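 also: cells exposed to compound for 16 h before reading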)
Method in brief: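 Cellular ATP was quantified by CellTiter-Glo luminescence, read after 30 min at room temperature. Beforehand, HCT116 cells (4000/well) received compound 5 h post-seeding, 217-fold diluted from DMSO, then incubated 16 h at 37C.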

[13] = molecular target: Cellular tumor antigen p53 (Homo sapiens) (UniProt P04637); assay: TOX21_p53_BLA_p3_ratio: Tox21 HCT-116 p53 Agonism Beta-lactamase Assay, Ratio, Phase 3 (AID 2283596; active = hit-call score of the fitted dose curve at least 0.9, where 1 is the maximum)
Cellular tumor antigen p53 (Homo sapiens), sequence (P04637 whole entry, looked up): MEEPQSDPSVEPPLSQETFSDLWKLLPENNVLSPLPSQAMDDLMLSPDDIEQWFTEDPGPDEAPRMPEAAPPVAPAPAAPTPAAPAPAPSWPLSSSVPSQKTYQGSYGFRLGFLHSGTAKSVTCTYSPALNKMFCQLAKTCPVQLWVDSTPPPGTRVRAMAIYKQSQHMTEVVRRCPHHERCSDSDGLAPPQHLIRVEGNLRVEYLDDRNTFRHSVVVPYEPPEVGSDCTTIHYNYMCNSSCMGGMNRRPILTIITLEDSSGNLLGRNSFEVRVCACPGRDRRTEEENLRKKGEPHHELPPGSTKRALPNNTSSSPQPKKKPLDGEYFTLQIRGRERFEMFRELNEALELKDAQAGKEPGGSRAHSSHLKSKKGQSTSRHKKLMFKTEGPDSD
Method in brief: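 Cells were seeded at 4000/well, rested 5 h at 37C, then dosed with DMSO compound solutions (217-fold dilution) for 16 h. CCF4-AM substrate was loaded for 2 h at room temperature, and the 460/530 nm emission ratio was fitted for gain of signal versus DMSO.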

[14] = TOX21_p53_BLA_p4_viability: Viability Assessment in the Tox21 HCT-116 p53 Agonism Beta-lactamase Assay, Phase 4 (AID 2283597; active = hit-call score of the fitted dose curve at least 0.9, where 1 is the maximum;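 also: hits lower the luminescence signal meaning cytotoxicity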)
Method in brief: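 ATP content by CellTiter-Glo luminescence, 30 min RT, read after the beta-lactamase ratio step. Cells: HCT116, 4000/well, compound added after 5 h, exposure 16 h at 37C. Signal loss = reduced viability.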

[15] = molecular target: Cellular tumor antigen p53 (Homo sapiens) (UniProt P04637); assay: TOX21_p53_BLA_p5_ratio: Tox21 HCT-116 p53 Agonism Beta-lactamase Assay, Ratio, Phase 5 (AID 2283599; active = hit-call score of the fitted dose curve at least 0.9, where 1 is the maximum)
Method in brief: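 Beta-lactamase reporter ratio (blue 460 nm over green 530 nm, 405 nm excitation) after 2 h CCF4-AM loading, in HCT-116 cells exposed 16 h at 37 C to compounds pinned at 217-fold dilution. Increases relative to DMSO baseline scored.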

[16] = TOX21_p53_BLA_p5_viability: Viability Assessment in the Tox21 HCT-116 p53 Agonism Beta-lactamase Assay, Phase 5 (AID 2283600; active = hit-call score of the fitted dose curve at least 0.9, where 1 is the maximum)
Method in brief: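 ATP luminescence (CellTiter-Glo, 30 min, RT) served as the viability read-out, with loss of signal indicating cytotoxicity. Compounds in DMSO were pinned at a 217-fold dilution onto 4000 cells/well and incubated 16 h, 37C.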

[17] = ATG_XTT_Cytotoxicity: Cytotoxicity Assessment in the Attagene TRANS-FACTORIAL HepG2 Assay (AID 2283584; active = hit-call score of the fitted dose curve at least 0.9, where 1 is the maximum)
Method in brief: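 XTT readout of cell number in transfected HepG2 cells, 24 h post-dosing; DMSO serves as negative control and baseline, with activity taken as loss of viability signal.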

Measured: AC50

CC(C)Oc1cccc(NC(=O)c2ccccc2C(F)(F)F)c1
active: [7] 29.4 µM
inactive: [1] | [2] | [3] | TIMP1, TIMP1 (gene 7076) | [4] | [5] | [6] | [8] | [9] | [10] | [11] | [12] | [13] | [14] | [15] | [16]

CCNC(=O)NC(=O)C(C#N)=NOC
active: [4] 0.27 µM | [8] 0.306 µM
inactive: [1] | [2] | [3] | TIMP1, TIMP1 (gene 7076) | [5] | [7] | [9] | [10]

COC(=O)c1c(C(F)F)nc(C(F)(F)F)c(C2=NCCS2)c1CC(C)C
inactive: [1] | [2] | [3] | TIMP1, TIMP1 (gene 7076) | [4] | [5] | [6] | [8] | [9] | [10] | [13] | [14] | [15] | [16]
active: [7] 5.73 µM

CCOC(=O)C(C)OC(=O)c1cc(Oc2ccc(C(F)(F)F)cc2Cl)ccc1[N+](=O)[O-] (centres undefined)
inactive: [1] | [2] | [3] | TIMP1, TIMP1 (gene 7076) | [4] | [6] | [8] | [9] | [10] | [11] | [12] | [13] | [14] | [15] | [16]
active: [5] 28.4 µM | [7] 8.94 µM

N#Cc1c[nH]cc1-c1cccc2c1OC(F)(F)O2
active: [1] 50 µM | [2] 50 µM | [5] 18 µM | [6] 71.3 µM | [7] 34.3 µM | [13] 8.51 µM | [15] 5.39 µM
inactive: TIMP1, TIMP1 (gene 7076) | [4] | [8] | [9] | [10] | [17] | [11] | [12] | [14] | [16]

N#Cc1c(Cl)cccc1Cl
inactive: [1] | [2] | [3] | TIMP1, TIMP1 (gene 7076) | [4] | [5] | [6] | [7] | [8] | [9] | [10] | [13] | [15]

From PubChem BioAssay (EPA / NIEHS)
